From PubChem BioAssay (NCATS) come the findings set out here.

Test [1] is described as follows: Viability qHTS for spleen associated tyrosine kinase inhibitor (SYKi) naive MV4-11 cells (AID 1963823). Further: nearly all actives have a fitted effect of over 40% in size. Put shortly:
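Read-out: CellTiter-Glo luminescence. Exposure: 72 hr, 37 C, 5% CO2, 95% humidity. Cells: MV4-11 without SYK inhibitor history, 500/well, qHTS format.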
(In general: Quantitative high-throughput screening tests each substance at several concentrations.)

Test [2] can be described thus: Viability qHTS for spleen associated tyrosine kinase inhibitor (SYKi) drug resistant MV4-11 cells (AID 1963824). Further: nearly all actives have a fitted effect of over 35% in size. Put shortly: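 SYK inhibitor-resistant MV4-11 AML cells, 500 per well, added to predispensed compounds and incubated 72 hr at 37 C, 5% CO2. Viability measured by CellTiter-Glo luminescence after 10 min at room temperature.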
A short description of test [3]: Quantitative highthroughput screen to assess conditional lethalithy of NOMO1 cells grown in RPMI1640 with dialyzed fetal bovine serum (RPMI+ds) (AID 1963877). Further: nearly all actives have a fitted effect of over 30% in size.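 On Viability: series mostly up to about 46 µM; 100% = DMSO control wells and 0% = empty wells.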 Put shortly: (§1)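 Each medium arm—HPLM with 10% dialyzed FBS, or RPMI1640 with 5 mM glucose and 10% untreated or dialyzed FBS—was screened against an 11-point, 3-fold compound titration for 48 h at 37 °C, with CellTiter-Glo luminescence as endpoint.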

A short description of test [4]: Quantitative highthroughput screen to assess conditional lethalithy of SEM cells grown in Human Plasma-Like Medium with dialyzed fetal bovine serum (HPLM+ds) (AID 1963882). Further: nearly all actives have a fitted effect of over 35% in size. On Viability: series mostly up to about 46 µM. An outline of the steps: as §1
A short description of test [5]: Quantitative highthroughput screen to assess conditional lethalithy of SEM cells grown in RPMI1640 with unreated serum (RPMI+s) (AID 1963883). Further: nearly all actives have a fitted effect of over 35% in size.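 On Viability: 100% = DMSO wells and 0% = empty wells without cells.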 An outline of the steps:
as §1

Test [6] can be described thus: Cellular viability qHTS for adrenocortical cancer (ACC) cell line SW-13 (AID 1963989). Further: nearly all actives have a fitted effect of over 65% in size.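 On activity (max response): cells grown in serum-free medium with ITS supplement; on the % scale 0 is the no-effect control and ±100 the full control effect.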 Particulars: SW-13 ACC cells viability, CellTiter-Glo, 48 h; activity (max response): stronger effect = lower value. Put shortly:
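48 h treatment, SW-13 in ITS/DMEM serum-free; doses up to 46 uM; readout CellTiter-Glo luminescence; curve fit four-parameter logistic.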

Test [7] can be described thus: Cellular viability qHTS for adrenocortical cancer (ACC) cell line NCI-H295R (AID 1963990). Further: nearly all actives have a fitted effect of over 60% in size. Put shortly: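 Compound titrations (up to 46 uM final) are applied to NCI-H295R cultures for 48 h at 37C. Viable cell number is estimated by CellTiter-Glo signal, normalised to DMSO and doxorubicin controls.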
Test [8] in a line: Quantitative highthroughput screen to assess conditional lethalithy of SEM cells grown in RPMI1640 with dialyzed fetal bovine serum (RPMI+ds) (AID 1963884). Further: nearly all actives have a fitted effect of over 35% in size.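 On Viability: series mostly up to about 46 µM; 100% = DMSO control wells and 0% = empty wells without cells.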 An outline of the steps: as §1
The nature of test [9]: Quantitative highthroughput screen to assess conditional lethalithy of NOMO1 cells grown in Human Plasma-Like Medium with dialyzed fetal bovine serum (HPLM+ds) (AID 1963878). Further: nearly all actives have a fitted effect of over 35% in size.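 On Viability: 100% = DMSO wells and 0% = empty wells on each plate.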 An outline of the steps: as §1
Test [10] is described as follows: Quantitative highthroughput screen to assess conditional lethalithy of P12 Ichikawa cells grown in RPMI1640 with untreated serum (RPMI+s) (AID 1963881). Further: nearly all actives have a fitted effect of over 35% in size.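 On Viability: series mostly up to about 46 µM; 100% = DMSO wells and 0% = empty wells without cells.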 Particulars: Potency: viability. Put shortly:
as §1

The nature of test [11]: Quantitative highthroughput screen to assess conditional lethalithy of P12 Ichikawa cells grown in Human Plasma-Like Medium with dialyzed fetal bovine serum (HPLM+ds) (AID 1963879). Further: nearly all actives have a fitted effect of over 35% in size. On Viability: series mostly up to about 46 µM. Particulars: Potency: viability. An outline of the steps:
as §1

Test [12] in a line: Quantitative highthroughput screen to assess conditional lethalithy of NOMO1 cells grown in RPMI1640 with untreated serum (RPMI+s) (AID 1963876). Further: nearly all actives have a fitted effect of over 35% in size.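 On Viability: 100% = DMSO wells and 0% = empty wells without cells.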 Put shortly:
as §1

Test [13] can be described thus: Quantitative highthroughput screen to assess conditional lethalithy of P12 Ichikawa cells grown in RPMI1640 with dialyzed fetal bovine serum (RPMI+ds) (AID 1963880). Further: nearly all actives have a fitted effect of over 35% in size. The conditions noted are these: Potency: P12-Ichikawa viability. An outline of the steps: as §1

Values joined by “and” are separate entries in the source; they are usually repeats but may differ in a detail not shown here. Equal entries are not always repeated. Records with an inconclusive call do not appear. Some compounds were tested as several samples or in several runs, with calls that do not always agree. Active and inactive are the calls of the source. The call rests on the fitted dose curve; in most records, active means well fitted curve in the direction sought with a large enough effect; inconclusive means small, poorly fitted or top-dose-only effect, or another doubt; inactive means no such curve, though single readings can be large; an effect the other way counts as inactive or inconclusive.
Potency means the concentration at half of the fitted maximal effect.

Regarding `O=S(=O)(F)Cc1ccccc1`, the Potency entry in test [1], in test [2], in [3], in test [4], in [5] and in test [7] was “inactive” each time. Further, the activity (max response) in [6] was 2.11% (inactive).

In the case of `CCNC(=O)CC1N=C(c2ccc(Cl)cc2)c2cc(OC)ccc2-n2c(C)nnc21` (configuration not stated), the Potency in [1] was 14.8 µM (active) and inactive and 517 nM (active); in test [2], 8.33 µM (active) and inactive and 517 nM (active); in test [8], 23.5 µM (active). Further, the Potency result in [3] and in [7] was “inactive” in each case. Besides, in [6], the activity (max response) is -19.5% (inactive).

Take `C[C@]12CC[C@@H]3c4ccc(OC(=O)N(CCCl)CCCl)cc4CC[C@H]3[C@@H]1CC[C@@H]2OP(=O)(O)O`: the Potency entry in [1], in [2], in [10] and in [7] was “inactive” throughout. In addition, the Potency in test [9] was 18.7 µM (active). Also, in test [6], the activity (max response) is -13.4% (inactive).

Turning to `Cc1cccc(C)c1NC(=O)CN1CCCC1=O`, the Potency entry in test [1], in [2], in test [9], in test [11], in test [10] and in [5] was “inactive” throughout. Moreover, the activity (max response) in test [6] is -5.06% (inactive) and 4.95% (inactive).

Consider `C[C@H]1O[C@@H](O[C@H]2C[C@@H](O)[C@]3(CO)C4C(CC[C@]3(O)C2)[C@@]2(O)CC[C@H](C3=CC(=O)OC3)[C@@]2(C)C[C@H]4O)[C@@H](O)[C@@H](O)[C@H]1O` (some centres not stated), for which the Potency is 172 nM (active) in [1] and 122 nM (active) in test [2].

Take `COc1ccc(C(=O)c2c(C)n(CCN3CCOCC3)c3cc(I)ccc23)cc1`: the Potency in test [1] is 13200 nM (active); in test [2] it was 10500 nM (active); in [12], 0.935 µM (active); in test [11], 4.18 µM (active); in test [13] it was 8.33 µM (active); in [10], 4.18 µM (active). Besides, the results for the Potency in test [6] and in [7] were 31600 nM (active) and 20 µM (active), respectively.

As for `COC[C@@H](NC(C)=O)C(=O)NCc1ccccc1`, the Potency entry in test [1], in [2] and in [4] was “inactive” each time. In [9], the Potency is 18.7 µM (active). For the same molecule, the activity (max response) in test [6] is 8.1% (inactive) and 13.7% (inactive).

Turning to `C[C@@H]1C[C@@H]([C@H](O)CC2CC(=O)NC(=O)C2)C(=O)[C@@H](C)C1`, the Potency in [1] is 376 nM (active) and 417 nM (active); in test [2] it was 841 nM (active) and 590 nM (active); in [12] it was 1.66 µM (active); in test [3], 1.66 µM (active); in [4], 0.418 µM (active); in test [5], 0.332 µM (active). For the same molecule, the Potency in [6] is 1.84 µM (active) and 1.78 µM (active); in test [7] it was 920 nM (active) and 1 µM (active).

For `CCc1[nH]c2ccc(OC)cc2c1CCN(C)C`, the Potency in test [1] is 10300 nM (active). Besides, the Potency entry in test [2] is “inactive”.

With `Cc1[nH]nc2ccc(-c3cncc(OC[C@@H](N)Cc4c[nH]c5ccccc45)c3)cc12`, the Potency is 46.8 nM (active) in [1]; 65.1 nM (active) and 105 nM (active) in test [2]; 0.526 µM (active) in [9]; 0.59 µM (active) in test [5]; 0.418 µM (active) in [8]; 708 nM (active) in [6]. For the same molecule, in test [7], the Potency is 2.24 µM (active).

With `CO[C@@H]1[C@@H](O)[C@@H](O[C@H]2CC[C@]3(C=O)C4CC[C@]5(C)[C@@H](C6=CC(=O)OC6)CC[C@]5(O)[C@@H]4CC[C@H]3C2)O[C@@H](C)[C@H]1O[C@@H]1O[C@H](CO[C@@H]2O[C@H](CO)[C@@H](O)[C@H](O)[C@H]2O)[C@@H](O)[C@H](O)[C@H]1O` (some centres not stated), the Potency in test [1] was 3900 nM (active); in test [2], 1380 nM (active).

For `CCC1C2CC3C4N(C)c5ccccc5C45CC(C2C5O)N3C1O` (configuration not stated), the Potency entry in [1] and in [2] was “inactive” each time.

In the case of `COc1cc(OC)c(OC)cc1C=O`, the Potency result in [1], in test [2], in [12], in test [11] and in test [5] was “inactive” in each case. Also, the activity (max response) in [6] is 8.71% (inactive).

For the molecule `CC(=O)OC[C@]12C[C@H](OC(C)=O)C(C)=C[C@H]1O[C@@H]1[C@H](O)[C@@H](O)[C@@]2(C)[C@]12CO2`, the Potency result in test [1] and in test [2] was “inactive” each time.

As to `CC(C)(C)[C@]1(O)C[C@@H]2OC(=O)C[C@@]23C(=O)O[C@@H]2OC(=O)[C@@H](O)[C@]213`, the Potency result in test [1] and in test [2] was “inactive” each time.

As for `CC(C)c1cccc(C(C)C)c1O`, the Potency entry in [1], in test [2], in test [3], in test [9], in test [11] and in test [5] was “inactive” throughout. Besides, the activity (max response) in [6] was 18.8% (inactive) and -6.92% (inactive). In test [7], the Potency entry was “inactive and 23.1 µM (active)”.

As for `CNCC(O)c1ccc(O)cc1` (configuration not stated), the Potency result in [1], in test [2], in test [9], in test [10], in test [4] and in test [5] was “inactive” throughout. Also, the Potency entry in test [8] was “inactive”. Further, the activity (max response) in [6] is -3.15% (inactive) and -7.74% (inactive).

Turning to `CC[C@@]1(O)C(=O)OCc2c1cc1n(c2=O)Cc2cc3ccccc3nc2-1`, the Potency is 23.5 nM (active) in test [1]; 23.5 nM (active) in test [2]; 0.0662 µM (active) in test [9]; 0.0296 µM (active) in test [11]; 0.0209 µM (active) in test [13]; 0.0235 µM (active) in test [5]. Moreover, the Potency is 0.0264 µM (active) in test [8] and 126 nM (active) in test [6].

Turning to `Fc1ccc(C(OCCN2CCN(CCCc3ccccc3)CC2)c2ccc(F)cc2)cc1`, the Potency is 5.96 µM (active) and 6.61 µM (active) in test [1]; 6.68 µM (active) and 6.61 µM (active) in test [2]; 20.9 µM (active) in [9]; 5.8 µM (active) and 14.1 µM (active) in test [6]; 4.61 µM (active) and 11.2 µM (active) in test [7].

Take `COC[C@H]1OC(=O)c2coc3c2[C@@]1(C)C1=C(C3=O)C2CCC(=O)[C@@]2(C)C[C@H]1OC(C)=O` (some centres not stated): the Potency in test [1] was 14.6 µM (active) and 3.32 µM (active); in test [2] it was 16.4 µM (active) and 3.72 µM (active). The Potency result in test [9], in test [11], in test [4] and in test [5] was “inactive” throughout.

With `Cc1cccc(NC(=O)c2ccc(C(F)(F)F)cc2C(=O)O)n1`, the Potency entry in test [1] and in test [2] was “inactive” each time.

As for `COC[C@H]1OC(=O)c2coc3c2[C@@]1(C)C1=C(C3=O)[C@@H]2CC[C@H](O)[C@@]2(C)C[C@@H]1OC(C)=O`, the figures for the Potency in test [1], in [2] and in [9] were 11600 nM (active), 14600 nM (active) and 13.2 µM (active), respectively. The Potency result in test [12] and in test [3] was “inactive” in each case.

Turning to `CC(=O)OC[C@]12C[C@H](OC(=O)CC(C)C)C(C)=C[C@H]1O[C@@H]1[C@H](O)C[C@@]2(C)[C@]12CO2`, the Potency in test [1] is 252 nM (active); in [2] it was 282 nM (active).

Turning to `CCC1(c2ccc(N)cc2)CCC(=O)NC1=O` (configuration not stated), the Potency entry in [1], in [2], in [3], in test [9], in [11] and in test [10] was “inactive” throughout. In addition, the Potency result in [4], in test [5], in test [8] and in test [7] was “inactive” in each case. Moreover, the activity (max response) in [6] was -1.13% (inactive) and 5.11% (inactive).
